# Measurements published in PubChem BioAssay (NCI).
# “And” between values parts separate entries of the source, which are not always exact repeats. Equal entries are not always repeated. About 83,000 compounds went through this panel and 20% of them were active in at least one assay; those are over-represented in the sample as a whole.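 Single-dose data. Exposure time 48 hours. Values below 10 considered active.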 The source made the active and inactive calls.
# Tested on: MDA-MB-468 breast
# Experiment: NCI-60 one-dose screen, 48 h (100 = growth as untreated, 0 = no growth, -100 = all killed)
# Details: 10 µM unless noted
row,Compound,growth
1,N#C/C(=C\c1ccc(-c2cccc(C(F)(F)F)c2)o1)c1ccccc1,23.4% (inactive)
2,CN(CSc1ccc(Cl)cc1)c1ccc(CSc2ccc(Cl)cc2)cc1,17.2% (inactive)
3,CCN(CC)CCOc1ccc2c(c1)C(=O)c1cc(OCCN(CC)CC)ccc1-2,14.9% (inactive) and -13.8% (active)
4,O=[N+]([O-])c1ccc2nc3c4ccccc4c4ccccc4c3nc2c1,75.2% (inactive)
5,CN1CCN(Cc2ccc(NC(=O)c3ccc(C#N)c(C#Cc4cnc(N)c5ncccc45)c3)cc2C(F)(F)F)CC1,98% (inactive)
6,CCNCc1ccccc1,98.6% (inactive)
7,O=C1OC(c2ccc(F)cc2)CC1CN1CCOCC1 (stereo not given),95.8% (inactive)
8,O=C(O)C1C2CCC1C(O)C2 (stereo not given),97.7% (inactive) and 110% (inactive)
9,N/C(=N\O)c1ccncc1,121% (inactive)
10,CC1(C)Cc2c(sc3ncn4nc(-c5ccc(O)cc5)nc4c23)CO1,61.4% (inactive)
11,COc1cc(CNCCCN2C(=O)c3ccc4c5c(ccc(c35)C2=O)C(=O)N(CCCNCc2cc(OC)c(OC)c(OC)c2)C4=O)cc(OC)c1OC,-93.3% (active)
12,Cc1ccccc1Nc1nc(SC(C)C)nc(-c2ccccc2)c1C#N,74.8% (inactive)
13,O=C(NCCO)C(F)(F)F,116% (inactive)
14,NC(=N\N=C\c1ccccc1O)/C(N)=N/N=C/c1ccccc1O,74% (inactive)
15,O=S(=O)(NCCCNc1nccc(-c2c(-c3cccc(F)c3)nc3sccn23)n1)c1cccc2ccccc12,59.3% (inactive)
